The text below walks through data of publication PMC7862700, “An all-to-all approach to the identification of sequence-specific readers for epigenetic DNA modifications on cytosine”.

Experiment in all cases: DAPPL (digital affinity profiling via proximity ligation, sequencing); 10 mM Tris-HCl pH 7.5, 50 mM NaCl, 1 mM DTT, 4% glycerol, room temperature, 30 min; GST-TFs on glutathione beads, 16-mer random dsDNA library, 0.1% formaldehyde crosslink after washing; high values mean tight binding
One assay addresses T1, FEV (Homo sapiens, UniProt Q99581 1-238).
T1 sequence: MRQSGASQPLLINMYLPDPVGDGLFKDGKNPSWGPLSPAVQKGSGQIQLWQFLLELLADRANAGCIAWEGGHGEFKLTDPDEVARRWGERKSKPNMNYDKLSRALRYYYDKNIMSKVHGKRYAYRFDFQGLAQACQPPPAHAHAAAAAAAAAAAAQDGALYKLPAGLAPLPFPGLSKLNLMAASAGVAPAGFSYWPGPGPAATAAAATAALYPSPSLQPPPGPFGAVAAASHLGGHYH
Particulars: protein: recombinant; tags: N-terminal GST; dsDNA, one strand shown. The essentials: (§1)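 Each value of binding signal is a hexamer's read frequency for a factor divided by the same hexamer's frequency in the tag-only sample. Barcoded, bead-captured GST fusions of human transcription factors made in yeast were pooled with that sample and incubated with 200 nmole of a random double-stranded 16-mer DNA library in Tris/NaCl/DTT/glycerol buffer at room temperature for 30 min. Washing, 0.1% formaldehyde crosslinking, proximity ligation, PCR and Illumina NextSeq500 sequencing followed.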

The target in a further assay is ETV5 (Homo sapiens, UniProt P41161 1-510). Particulars: protein: recombinant; tags: N-terminal GST; dsDNA, one strand shown. The essentials:
as §1

In another assay the target is HSF1 (Homo sapiens, UniProt Q00613 1-529). As to conditions: protein: recombinant; tags: N-terminal GST; chain copies: 3; dsDNA, one strand shown. Put shortly: as §1
The target of a further assay is T2, SPIC (Homo sapiens, UniProt Q8N5J4 1-248).
T2 sequence: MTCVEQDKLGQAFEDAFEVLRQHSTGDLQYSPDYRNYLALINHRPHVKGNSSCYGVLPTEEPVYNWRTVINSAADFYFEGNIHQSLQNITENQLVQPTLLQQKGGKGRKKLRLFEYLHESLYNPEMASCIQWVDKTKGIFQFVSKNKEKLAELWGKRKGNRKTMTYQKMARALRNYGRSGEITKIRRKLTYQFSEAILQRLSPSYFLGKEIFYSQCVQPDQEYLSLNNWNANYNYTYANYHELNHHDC
Particulars: protein: recombinant; tags: N-terminal GST; dsDNA, one strand shown. Put shortly: as §1

A further assay has as its target ELF4 (Homo sapiens, UniProt Q99607 1-663). Particulars: protein: recombinant; tags: N-terminal GST; dsDNA, one strand shown. Put shortly:
as §1

In the next assay the target is T3, ELK4 (Homo sapiens, UniProt P28324-2 1-405).
T3 sequence: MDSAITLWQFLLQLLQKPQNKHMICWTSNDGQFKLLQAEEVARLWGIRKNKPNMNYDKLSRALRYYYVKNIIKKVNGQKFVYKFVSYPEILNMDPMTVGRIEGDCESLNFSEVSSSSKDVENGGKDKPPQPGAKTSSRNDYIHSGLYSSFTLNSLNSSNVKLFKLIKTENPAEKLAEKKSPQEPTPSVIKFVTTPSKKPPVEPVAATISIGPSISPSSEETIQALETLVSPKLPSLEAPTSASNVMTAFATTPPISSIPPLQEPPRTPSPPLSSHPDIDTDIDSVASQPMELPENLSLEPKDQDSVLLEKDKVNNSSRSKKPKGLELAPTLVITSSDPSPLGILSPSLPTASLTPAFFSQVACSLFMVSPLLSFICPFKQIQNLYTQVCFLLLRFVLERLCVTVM
Particulars: protein: recombinant; tags: N-terminal GST; dsDNA, one strand shown. The essentials:
as §1

A further assay addresses T4, ETV2 (Homo sapiens, UniProt O00321 1-342).
T4 sequence: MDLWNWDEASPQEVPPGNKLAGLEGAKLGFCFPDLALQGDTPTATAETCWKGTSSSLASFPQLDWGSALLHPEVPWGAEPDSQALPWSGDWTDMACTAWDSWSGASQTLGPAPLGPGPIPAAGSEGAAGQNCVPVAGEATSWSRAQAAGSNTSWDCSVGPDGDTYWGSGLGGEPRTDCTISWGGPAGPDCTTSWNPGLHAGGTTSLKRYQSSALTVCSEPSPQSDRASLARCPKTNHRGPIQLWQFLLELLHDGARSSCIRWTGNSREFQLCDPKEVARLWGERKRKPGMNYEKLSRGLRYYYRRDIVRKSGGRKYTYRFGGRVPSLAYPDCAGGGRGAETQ
Particulars: protein: recombinant; tags: N-terminal GST; dsDNA, one strand shown. The essentials: as §1

The target of another assay is T5, ELF3 (Homo sapiens, UniProt P78545 1-371).
T5 sequence: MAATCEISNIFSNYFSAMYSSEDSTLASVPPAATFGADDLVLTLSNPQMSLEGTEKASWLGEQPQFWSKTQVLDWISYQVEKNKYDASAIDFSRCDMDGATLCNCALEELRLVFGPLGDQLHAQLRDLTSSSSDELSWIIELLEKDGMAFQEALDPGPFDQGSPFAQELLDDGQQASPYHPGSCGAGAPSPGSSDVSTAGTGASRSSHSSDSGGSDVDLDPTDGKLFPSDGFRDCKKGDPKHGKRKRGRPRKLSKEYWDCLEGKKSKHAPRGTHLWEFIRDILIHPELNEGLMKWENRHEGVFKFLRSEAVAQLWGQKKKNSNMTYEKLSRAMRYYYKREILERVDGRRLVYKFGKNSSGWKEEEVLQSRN
As to conditions: protein: recombinant; tags: N-terminal GST; dsDNA, one strand shown. The essentials: as §1

A further assay deals with CRX (Homo sapiens, UniProt O43186 1-299). As to conditions: protein: recombinant; tags: N-terminal GST; dsDNA, one strand shown. Put shortly: as §1
A further assay deals with ETV1 (Homo sapiens, UniProt P50549 1-477). Particulars: protein: recombinant; tags: N-terminal GST; dsDNA, one strand shown. Put shortly:
as §1

A further assay addresses T6, ERF (Homo sapiens, UniProt P50548 1-548).
T6 sequence: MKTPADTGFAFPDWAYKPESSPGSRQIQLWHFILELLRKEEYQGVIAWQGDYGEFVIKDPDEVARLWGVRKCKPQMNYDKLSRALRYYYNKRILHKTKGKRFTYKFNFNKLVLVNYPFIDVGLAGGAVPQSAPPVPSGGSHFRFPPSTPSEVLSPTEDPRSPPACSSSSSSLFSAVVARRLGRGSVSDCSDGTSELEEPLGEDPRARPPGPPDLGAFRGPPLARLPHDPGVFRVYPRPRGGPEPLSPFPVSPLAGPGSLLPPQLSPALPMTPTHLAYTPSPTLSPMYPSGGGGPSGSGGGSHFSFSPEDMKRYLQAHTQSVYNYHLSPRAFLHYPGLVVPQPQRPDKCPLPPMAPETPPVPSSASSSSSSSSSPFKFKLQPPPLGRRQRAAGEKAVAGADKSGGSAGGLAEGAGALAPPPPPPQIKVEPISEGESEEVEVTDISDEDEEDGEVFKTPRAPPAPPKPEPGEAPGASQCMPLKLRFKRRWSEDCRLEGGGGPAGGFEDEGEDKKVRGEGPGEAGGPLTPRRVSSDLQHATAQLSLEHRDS
As to conditions: protein: recombinant; tags: N-terminal GST; dsDNA, one strand shown. Put shortly:
as §1

A further assay deals with T7, ETV3L (Homo sapiens, UniProt Q6ZN32 1-361).
T7 sequence: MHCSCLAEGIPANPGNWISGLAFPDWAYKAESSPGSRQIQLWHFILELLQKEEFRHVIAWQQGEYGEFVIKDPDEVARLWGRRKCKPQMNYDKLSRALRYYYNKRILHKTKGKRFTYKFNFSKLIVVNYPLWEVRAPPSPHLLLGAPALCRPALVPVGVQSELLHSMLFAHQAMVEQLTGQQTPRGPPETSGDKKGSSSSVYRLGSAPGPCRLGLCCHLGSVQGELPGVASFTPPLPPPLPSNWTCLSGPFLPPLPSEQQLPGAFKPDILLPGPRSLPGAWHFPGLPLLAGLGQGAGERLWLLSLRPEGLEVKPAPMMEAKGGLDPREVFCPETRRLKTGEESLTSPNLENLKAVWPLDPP
As to conditions: protein: recombinant; tags: N-terminal GST; dsDNA, one strand shown. The essentials: as §1

The next assay has as its target T8, ETS2 (Homo sapiens, UniProt P15036 1-469).
T8 sequence: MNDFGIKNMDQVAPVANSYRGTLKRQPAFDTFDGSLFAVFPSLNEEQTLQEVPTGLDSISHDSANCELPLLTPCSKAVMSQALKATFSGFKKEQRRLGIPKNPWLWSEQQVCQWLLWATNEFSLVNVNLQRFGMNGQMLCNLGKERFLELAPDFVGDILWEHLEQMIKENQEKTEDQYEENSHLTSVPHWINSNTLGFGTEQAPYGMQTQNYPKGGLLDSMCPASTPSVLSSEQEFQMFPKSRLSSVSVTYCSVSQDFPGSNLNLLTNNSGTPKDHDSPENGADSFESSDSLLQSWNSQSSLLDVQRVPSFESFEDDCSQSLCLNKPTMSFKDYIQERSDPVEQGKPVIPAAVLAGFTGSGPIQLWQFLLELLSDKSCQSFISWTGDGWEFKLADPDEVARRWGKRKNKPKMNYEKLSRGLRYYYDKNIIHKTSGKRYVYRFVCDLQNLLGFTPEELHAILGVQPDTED
Particulars: protein: recombinant; tags: N-terminal GST; dsDNA, one strand shown. The essentials:
as §1

The target in the next assay is T9, SPDEF (Homo sapiens, UniProt O95238 1-335).
T9 sequence: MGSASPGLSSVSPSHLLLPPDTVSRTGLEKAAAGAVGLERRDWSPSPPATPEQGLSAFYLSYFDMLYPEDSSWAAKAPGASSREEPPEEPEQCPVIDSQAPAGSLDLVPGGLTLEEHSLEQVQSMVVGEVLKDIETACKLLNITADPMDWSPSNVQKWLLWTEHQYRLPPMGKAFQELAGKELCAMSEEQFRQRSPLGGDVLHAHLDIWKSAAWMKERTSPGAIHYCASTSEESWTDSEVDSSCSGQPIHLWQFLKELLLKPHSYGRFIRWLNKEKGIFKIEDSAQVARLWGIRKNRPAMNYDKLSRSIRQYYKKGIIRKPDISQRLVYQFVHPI
Particulars: protein: recombinant; tags: N-terminal GST; dsDNA, one strand shown. The essentials:
as §1

In another assay the target is T10, ETV7 (Homo sapiens, UniProt Q9Y603 1-341).
T10 sequence: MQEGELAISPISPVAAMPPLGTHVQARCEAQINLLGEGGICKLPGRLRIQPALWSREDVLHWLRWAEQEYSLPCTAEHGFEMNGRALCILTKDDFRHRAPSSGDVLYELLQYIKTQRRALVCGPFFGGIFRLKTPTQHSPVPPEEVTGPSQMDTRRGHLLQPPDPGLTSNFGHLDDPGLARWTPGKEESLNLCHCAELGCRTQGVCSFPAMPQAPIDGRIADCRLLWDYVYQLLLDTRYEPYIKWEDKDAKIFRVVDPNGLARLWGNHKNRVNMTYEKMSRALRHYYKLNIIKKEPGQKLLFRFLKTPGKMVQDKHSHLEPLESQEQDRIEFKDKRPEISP
Particulars: protein: recombinant; tags: N-terminal GST; dsDNA, one strand shown. Put shortly: as §1

In a further assay the target is T11, ELF5 (Homo sapiens, UniProt Q9UKW6-2 1-255).
T11 sequence: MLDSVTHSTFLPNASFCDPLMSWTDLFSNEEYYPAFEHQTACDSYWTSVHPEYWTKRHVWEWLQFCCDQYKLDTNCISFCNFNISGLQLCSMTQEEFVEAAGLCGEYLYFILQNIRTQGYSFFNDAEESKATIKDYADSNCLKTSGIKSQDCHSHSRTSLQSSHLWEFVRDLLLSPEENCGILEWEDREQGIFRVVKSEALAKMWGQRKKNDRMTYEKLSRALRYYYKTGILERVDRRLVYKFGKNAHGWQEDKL
Particulars: protein: recombinant; tags: N-terminal GST; dsDNA, one strand shown. Put shortly:
as §1

The target of another assay is T12, ETV3 (Homo sapiens, UniProt P41162-2 1-143).
T12 sequence: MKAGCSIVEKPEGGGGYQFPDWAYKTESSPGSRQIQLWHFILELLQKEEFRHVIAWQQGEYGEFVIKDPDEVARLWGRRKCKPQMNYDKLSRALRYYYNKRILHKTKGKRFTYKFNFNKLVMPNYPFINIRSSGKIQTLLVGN
Particulars: protein: recombinant; tags: N-terminal GST; dsDNA, one strand shown. The essentials:
as §1

Another assay concerns the target ETV6 (Homo sapiens, UniProt P41212 1-452). As to conditions: protein: recombinant; tags: N-terminal GST; dsDNA, one strand shown. The essentials: as §1

Chain of ETV1 (P50549 whole entry): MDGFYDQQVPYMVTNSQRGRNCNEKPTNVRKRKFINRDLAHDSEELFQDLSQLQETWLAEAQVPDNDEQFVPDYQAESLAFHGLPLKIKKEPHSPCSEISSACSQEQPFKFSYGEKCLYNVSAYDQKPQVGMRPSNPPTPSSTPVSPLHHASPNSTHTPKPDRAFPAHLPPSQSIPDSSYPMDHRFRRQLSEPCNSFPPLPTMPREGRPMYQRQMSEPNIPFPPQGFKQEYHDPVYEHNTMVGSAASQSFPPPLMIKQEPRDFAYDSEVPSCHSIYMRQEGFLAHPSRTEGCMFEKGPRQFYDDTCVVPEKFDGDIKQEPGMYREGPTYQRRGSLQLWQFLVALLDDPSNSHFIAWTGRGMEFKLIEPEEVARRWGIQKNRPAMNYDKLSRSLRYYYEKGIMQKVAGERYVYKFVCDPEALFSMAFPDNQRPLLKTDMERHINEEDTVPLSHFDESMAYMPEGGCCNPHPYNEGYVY
Chain of ETV5 (P41161 whole entry): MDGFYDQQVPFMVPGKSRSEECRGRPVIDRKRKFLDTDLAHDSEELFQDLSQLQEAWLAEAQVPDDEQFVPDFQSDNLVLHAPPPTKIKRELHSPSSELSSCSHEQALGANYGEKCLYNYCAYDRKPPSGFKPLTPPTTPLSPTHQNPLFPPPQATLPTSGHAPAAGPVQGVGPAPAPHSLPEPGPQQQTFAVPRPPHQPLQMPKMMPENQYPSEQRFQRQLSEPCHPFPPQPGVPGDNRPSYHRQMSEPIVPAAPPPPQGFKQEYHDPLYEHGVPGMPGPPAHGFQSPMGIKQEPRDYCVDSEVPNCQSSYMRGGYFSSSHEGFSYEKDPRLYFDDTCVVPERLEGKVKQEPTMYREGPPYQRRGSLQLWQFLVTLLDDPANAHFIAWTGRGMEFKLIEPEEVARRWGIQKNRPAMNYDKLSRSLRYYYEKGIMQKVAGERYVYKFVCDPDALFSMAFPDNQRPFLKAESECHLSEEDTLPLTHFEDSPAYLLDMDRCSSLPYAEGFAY
Chain of CRX (O43186 whole entry): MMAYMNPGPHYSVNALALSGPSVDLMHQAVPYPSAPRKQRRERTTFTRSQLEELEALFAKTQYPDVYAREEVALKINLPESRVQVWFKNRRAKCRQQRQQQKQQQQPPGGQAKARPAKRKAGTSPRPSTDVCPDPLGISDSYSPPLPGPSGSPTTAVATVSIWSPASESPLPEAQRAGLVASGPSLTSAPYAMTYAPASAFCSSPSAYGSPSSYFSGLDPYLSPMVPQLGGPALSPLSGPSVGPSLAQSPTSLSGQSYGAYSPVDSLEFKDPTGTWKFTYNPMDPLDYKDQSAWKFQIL
Chain of ETV6 (P41212 whole entry): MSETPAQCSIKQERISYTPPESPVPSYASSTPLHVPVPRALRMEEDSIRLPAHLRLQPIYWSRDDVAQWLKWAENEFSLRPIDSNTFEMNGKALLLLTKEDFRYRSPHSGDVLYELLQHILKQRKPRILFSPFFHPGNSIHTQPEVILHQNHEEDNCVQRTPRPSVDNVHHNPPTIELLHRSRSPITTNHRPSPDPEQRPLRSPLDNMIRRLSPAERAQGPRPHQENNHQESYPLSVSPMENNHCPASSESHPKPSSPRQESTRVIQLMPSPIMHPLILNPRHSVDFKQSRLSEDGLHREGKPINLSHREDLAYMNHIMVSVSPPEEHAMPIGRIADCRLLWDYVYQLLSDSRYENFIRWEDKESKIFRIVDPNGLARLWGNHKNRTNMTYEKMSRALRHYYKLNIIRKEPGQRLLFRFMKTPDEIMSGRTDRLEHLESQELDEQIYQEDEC
Chain of HSF1 (Q00613 whole entry): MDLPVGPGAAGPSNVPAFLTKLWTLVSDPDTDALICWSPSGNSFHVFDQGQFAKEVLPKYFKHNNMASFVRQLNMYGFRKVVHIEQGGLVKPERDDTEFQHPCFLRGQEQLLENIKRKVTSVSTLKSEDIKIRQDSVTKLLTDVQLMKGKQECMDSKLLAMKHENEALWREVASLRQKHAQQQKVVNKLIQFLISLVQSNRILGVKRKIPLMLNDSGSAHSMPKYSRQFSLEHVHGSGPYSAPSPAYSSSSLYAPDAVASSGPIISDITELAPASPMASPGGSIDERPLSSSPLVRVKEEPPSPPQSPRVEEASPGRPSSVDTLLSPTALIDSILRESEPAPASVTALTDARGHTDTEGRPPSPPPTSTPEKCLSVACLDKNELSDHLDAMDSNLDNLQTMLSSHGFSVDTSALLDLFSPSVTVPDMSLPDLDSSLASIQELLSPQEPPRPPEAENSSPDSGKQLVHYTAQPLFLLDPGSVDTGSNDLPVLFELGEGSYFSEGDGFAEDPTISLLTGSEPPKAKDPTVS
Chain of ELF4 (Q99607 whole entry): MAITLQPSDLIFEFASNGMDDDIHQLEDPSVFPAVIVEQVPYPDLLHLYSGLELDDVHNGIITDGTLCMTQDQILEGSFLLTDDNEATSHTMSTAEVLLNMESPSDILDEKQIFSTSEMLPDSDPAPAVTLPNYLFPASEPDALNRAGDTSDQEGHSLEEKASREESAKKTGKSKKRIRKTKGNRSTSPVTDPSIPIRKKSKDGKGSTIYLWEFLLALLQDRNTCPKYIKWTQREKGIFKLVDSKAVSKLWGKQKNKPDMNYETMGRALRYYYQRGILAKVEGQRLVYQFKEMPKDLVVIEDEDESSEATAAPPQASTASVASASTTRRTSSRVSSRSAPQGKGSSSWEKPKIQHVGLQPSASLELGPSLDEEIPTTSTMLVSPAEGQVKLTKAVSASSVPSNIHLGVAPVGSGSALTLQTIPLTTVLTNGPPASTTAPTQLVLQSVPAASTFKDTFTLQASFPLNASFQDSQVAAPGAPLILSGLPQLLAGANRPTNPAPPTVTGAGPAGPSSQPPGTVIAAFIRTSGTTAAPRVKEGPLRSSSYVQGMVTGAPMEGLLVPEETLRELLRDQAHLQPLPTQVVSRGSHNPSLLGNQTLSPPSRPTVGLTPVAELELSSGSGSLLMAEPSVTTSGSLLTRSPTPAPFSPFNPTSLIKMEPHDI

For TCCTAC, the binding signal in the assay with FEV is 1.4 fold enrichment (6-mer frequency, TF over GST control); with ETV5, 1.51 fold enrichment (6-mer frequency, TF over GST control); with HSF1, 1.21 fold enrichment (6-mer frequency, TF over GST control); in the assay with SPIC, 1.54 fold enrichment (6-mer frequency, TF over GST control); with ELF4, 1.41 fold enrichment (6-mer frequency, TF over GST control); with ELK4 it was 1.29 fold enrichment (6-mer frequency, TF over GST control). Also, the binding signal with ETV2 is 1.59 fold enrichment (6-mer frequency, TF over GST control); with ELF3, 1.16 fold enrichment (6-mer frequency, TF over GST control); with CRX, 1.31 fold enrichment (6-mer frequency, TF over GST control); in the assay with ETV1 it was 1.39 fold enrichment (6-mer frequency, TF over GST control); in the assay with ERF, 1.5 fold enrichment (6-mer frequency, TF over GST control); with ETV3L, 1.52 fold enrichment (6-mer frequency, TF over GST control). Besides, the binding signal was 1.48 fold enrichment (6-mer frequency, TF over GST control) with ETS2; 1.43 fold enrichment (6-mer frequency, TF over GST control) with SPDEF; 1.39 fold enrichment (6-mer frequency, TF over GST control) in the assay with ETV7; 1.79 fold enrichment (6-mer frequency, TF over GST control) with ELF5; 1.48 fold enrichment (6-mer frequency, TF over GST control) with ETV3; 1.47 fold enrichment (6-mer frequency, TF over GST control) in the assay with ETV6.
